An excerpt weighted towards active compounds, which were near 7.1% of everything screened.
Lassa entry – qHTS for Inhibitors of binding or entry into cells for Lassa Virus; hit rate 4.1% among 18,000; AID 720533, 2013; Potency, µM (top dose mostly 49.2 µM), usual class: inhibitors; Lassa virus pseudotyped entry inhibition, cell-based qHTS
Marburg entry – qHTS for Inhibitors of binding or entry into cells for Marburg Virus; Marburg virus pseudotype entry/binding inhibition, cell-based; Potency, µM (highest dose often 49.2 µM), actives largely listed as inhibitors; hit rate 6.5% among 18,000
Of the large screens only hits and unclear results are named; the others gave an inactive call; ! = repeats disagree. Calls follow the shape of the full dose curve; tested in HEK293 cells.

C=CCN1c2ccccc2[C@]23CCC(=O)N(CC(=O)OC)C2=NC(C(=O)OC)=C(C(=O)OC)[C@H]13	none
CCN1C(N(C)CCOC)=NC(c2cccc(F)c2)C(C(=O)OC)=C1C (centres undefined)	none (no result: Lassa entry)
CC(C)(c1ccc(OCC2CO2)cc1)c1ccc(OCC2CO2)cc1 (centres undefined)	Lassa entry 8.9µM!, Marburg entry 7.1µM!
CCOC(=O)OC[C@H]1O[C@H](c2ccc(C(C)=O)cc2)C=C[C@H]1Oc1ccc(-c2ccccc2)cc1	none (no result: Lassa entry)
COc1ccc(O[C@H]2C=C[C@@H](c3ccccc3)O[C@H]2COC(=O)CCC(C)=NO[C@H](C)c2cn([C@@H]3COC[C@@H]3O)nn2)cc1	none (no result: Lassa entry)
Oc1cccc[c]1[Hg][Cl]	Lassa entry 1µM, Marburg entry inconclusive
CN(C(=O)COc1nc2ccccc2s1)c1ccccc1	none
Cc1cc(C)c(-c2cc([C@H](C)ON=C[C@@H](C)[C@H](OCc3ccccc3)C(C)C)on2)c(C)c1	none
O=C1c2ccccc2C(=O)C1c1ccc(F)cc1	none
CC(CCN1CCCc2nc(C)c(C)cc21)=NOC[C@@H](O)[C@H]1O[C@@H]2OC(C)(C)O[C@H]2[C@@H]1O	none
C=CC1CC2C=CCOP(=S)(O1)O2 (centres undefined)	none
O=C(Nc1ccc(Br)cc1)c1cccc(S(=O)(=O)Nc2ccc(Br)cc2)c1	Lassa entry 22.4µM, Marburg entry inconclusive
COc1ccc(NC(=O)c2ccc(-c3ccc(-c4noc(C)n4)cc3C)cc2)cc1N1CCN(C)CC1	Lassa entry 15.8µM, Marburg entry 6.31µM
C[C@H]1CN(CCc2ccccc2)C(=O)[C@H]1CC(=O)Nc1ccccc1	none
CCCCCC(=O)N1C[C@H](n2cc(-c3ccc(F)cc3)nn2)[C@@H](O)C[C@H]1c1ccc(C)cc1	none
C#C[C@]1(OC(C)=O)CC[C@H]2[C@@H]3CCC4=C/C(=N/O)CC[C@@H]4[C@H]3CC[C@@]21CC	Lassa entry 28µM
COc1ccccc1N1CCN(c2nc(CNC(=O)C3CC34CCCC4)nc3ccccc23)CC1 (centres undefined)	Lassa entry 32µM, Marburg entry inconclusive
COc1ccc(CN2CCOc3ccc(CN4CCC(O)(c5cccnc5)CC4)cc3C2)cc1OC	Marburg entry inconclusive
CCCCCCCc1cc2ccccc2c2c(C(=O)OC)c(C)c(C(=O)OC)n12	none
COC(=O)[C@H]1Cc2c([nH]c3ccccc23)CN1C(=O)COc1ccc2c(C)cc(=O)oc2c1	none
CCN1C(=O)NC(c2cccs2)C(C(C)=O)=C1C (centres undefined)	Marburg entry inconclusive
C[C@H](ON=C1[C@H]2CCn3c(=O)n(-c4ccccc4)c(=O)n3[C@@H]2[C@H](O)[C@@H]2O[C@H]12)c1cn([C@H](CO)Cc2ccccc2)nn1	none
COC(=O)/C(C)=C\CC12OC(C)(C)C3CC(C=C4C(=O)c5c(OC)c6c(c(CC=C(C)C)c5OC431)OC(C)(CCC=C(C)C)C=C6)C2=O (centres undefined)	Lassa entry 4.47µM, Marburg entry 2.82µM
Cc1cccc2c(Nc3ccc4c(c3)OCO4)nc(CN3CCC(N4CCCCC4)CC3)nc12	Lassa entry 22µM, Marburg entry 10µM
CCCCCCCCC(=O)NCc1ccc(O)c(OC)c1	none
OCc1ccc(-c2nc(-c3ccc4c(c3)OCO4)c(-c3ccccn3)[nH]2)cc1	Marburg entry inconclusive
CN1CCCCC1CCN1c2ccccc2Sc2ccc(S(C)=O)cc21 (centres undefined)	Lassa entry inconclusive, Marburg entry 8.91µM!
CCN(CC)CCNC(=O)COc1ccc(OC)cc1	none
C[C@@H](CN(C)C)CN1c2ccccc2Sc2ccccc21	Lassa entry inconclusive, Marburg entry 11.2µM
CC[C@H](C)[C@@H](C(=O)OC)N1Cc2ccccc2Oc2cc(Br)ccc2S1(=O)=O	none
C=CCO[C@@H]1C=C[C@@H](c2ccccc2)O[C@@H]1COC	none
CCCCCCN1C[C@@H](O)[C@H](n2cc(-c3ccc(F)cc3)nn2)C[C@H]1c1ccc(C)cc1	Marburg entry inconclusive
Cn1ccc2c(-c3ccccc3Cl)cc3c(c21)C1CCC3C1 (centres undefined)	none
Nc1ccccc1C(=O)C=Cc1ccc2c(c1)OCO2	none
COc1ccc(CNc2nc(NCc3ccc(OC)cc3)c3ncn(C4CCCCC4)c3n2)cc1	Lassa entry inconclusive, Marburg entry 3.5µM
CCCCCCCCCCCCCCCC[N+](C)(C)Cc1ccccc1	Lassa entry inconclusive, Marburg entry 25.1µM
CC(C)CCOC(=O)c1ccc(N(C)C)cc1	none
COc1cc(/C=C/C(=O)O[C@H]2CC[C@]34C[C@]35CC[C@]3(C)[C@@H]([C@H](C)CCC=C(C)C)CC[C@@]3(C)[C@@H]5CC[C@H]4C2(C)C)ccc1O	Lassa entry 25µM!
C[C@H]1CC[C@H]2C(=O)O[C@H](COc3ccc(C(C)(C)C)cc3)CN2[C@H]1c1ccc(Br)cc1	none (no result: Lassa entry)
CN1CCC(=C2c3ccccc3Sc3ccccc32)CC1	Lassa entry inconclusive, Marburg entry 4µM
N#CC(C#N)=C(N)/C(C#N)=C/c1cc(O)c(O)c(O)c1	none
CC(=O)NNC(=O)N1Cc2ccccc2Oc2ccc(Cl)cc21	none
COc1ccc(S[C@@H]2C[C@@H](C(=O)Nc3ccc4nccnc4c3)N(C3Cc4ccccc4C3)C2)cc1	Lassa entry 3.16µM
CC(=O)c1ccc(OCc2cn(CC(=O)c3ccc(O)cc3)nn2)c(F)c1	none
COc1cc2oc(=O)cc(-c3ccc(-c4cccc(N)c4)cc3)c2c(OC)c1OC	Marburg entry inconclusive
O=[S+]1([O-])N[C@@H]2Cc3ccccc3[C@@H]2Oc2cc(Br)ccc21	none
COc1ccc(-c2oc3cc(OC)c(OC(C)=O)c(OC)c3c(=O)c2OC)cc1OC(C)=O	Lassa entry 0.32µM
O=C(c1ccc([N+](=O)[O-])cc1)N1[C@H](COCc2ccccc2)C=CS1(=O)=O	none
OC(CCN1CCCCC1)(c1ccccc1)c1ccccc1	Lassa entry inconclusive, Marburg entry 8.91µM
C[C@@H]1CC[C@H]2C(=O)N(Cc3ccccc3)C[C@@H](O)CN2[C@@H]1c1cccc(Br)c1	none (no result: Lassa entry)
O=S1(=O)CCSCCN1Cc1cc(F)ccc1Br	none
CCCC[C@]12Cc3c(ccc4ccccc34)[C@H](O1)C1=C(O2)C(=O)c2ccccc2C1=O	none
C[CH2][Hg][S]c1ccccc1C(=O)O	Lassa entry 1.1µM, Marburg entry inconclusive
C=C[C@@](C)(O)C1CC2C=CCOP(=O)(O2)O1 (some centres undefined)	none
COc1cc2c(cc1OC)-c1cc(=Nc3c(C)cc(C)cc3C)n(C)c(=O)n1CC2	Lassa entry 11µM, Marburg entry 13µM
COC(=O)[C@H]1[C@H]2C[C@@H]3c4[nH]c5cc(OC)ccc5c4CCN3C[C@H]2C[C@@H](OC(=O)/C=C/c2cc(OC)c(OC)c(OC)c2)[C@@H]1OC	Marburg entry 10µM
CCCCC[C@H](O)CC(=O)CCc1ccc(O)c(OC)c1	none
O[C@H]1CN(CC2CCCCC2)[C@@H](c2ccccc2)C[C@H]1n1cc(C2CC2)nn1	Marburg entry inconclusive
CO[C@H]1C=CO[C@@]2(C)Oc3c(C)c(O)c4c(O)c(c(/C=N/N5CCN(C6CCCC6)CC5)c(O)c4c3C2=O)NC(=O)/C(C)=C\C=C[C@H](C)[C@H](O)[C@@H](C)[C@@H](O)[C@@H](C)[C@H](OC(C)=O)[C@@H]1C	Lassa entry inconclusive

From PubChem
